For five compounds, composite z-score and z-score results are on record in PubChem BioAssay.

The structures appear in SMILES notation. The source made the active and inactive calls.

Assay [1] in a line: small molecules captured by biotinylated probe aFSTL3 – biochemical, small-molecule microarray, fluorescence 635/667, stem cell growth factor project, primary screen (AID 1064).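 Further: measures binding of the biotinylated anti-FSTL3 antibody to printed compounds.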 The following applies: higher = more signal.
Assay [2] can be described thus: binders from COS7 lysate, DM2A8 probe, primary screen, torsin A project, cell lysate, small-molecule microarray, fluorescence 635/667 (AID 1065). The following applies: higher = more signal, COS7 lysate expressing mutant human TOR1A.
A short description of assay [3]: small molecules captured by biotinylated probe aFGF2 – biochemical, small-molecule microarray, fluorescence 635/667, stem cell growth factor project, primary screen (AID 1067).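 Further: measures binding of biotinylated aFGF2 protein to printed compounds on slides; z-score merges feature fluorescence and signal-to-noise across triplicate slides.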 The following applies: higher = more signal.
Assay [4] can be described thus: small molecules captured by biotinylated probe aFGF10 – biochemical, small-molecule microarray, fluorescence 635/667, stem cell growth factor project, primary screen (AID 1071).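 Further: score merges 667 nm spot intensity and signal to noise from triplicate slides.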 The following applies: higher = more signal.
The target in assay [5] is Neurogenic locus notch homolog protein 2 (Homo sapiens) (UniProt Q04721). Kind of assay: small molecules binding Notch2 protein – biochemical, small-molecule microarray, 635 nm fluorescence, stem cell growth factors, primary screen (AID 1073). The note with it: higher = more signal.
Assay [6] has as its target Pro-neuregulin-1, membrane-bound isoform (Homo sapiens) (UniProt Q02297). Kind of assay: small molecules binding neuregulin-1 protein – biochemical, small-molecule microarray, fluorescence 635/667, psychiatric disease protein project, primary screen (AID 1075).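 Further: score combines 667 nm spot fluorescence with signal to noise.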 The note with it: NRG1 binding, 635 nm fluorescence, higher = more signal.
Assay [7] relates to Neuregulin-1 EGF-like domain. In words: small molecules binding NRG1 EGF domain – biochemical, small-molecule microarray, 635 nm fluorescence, primary screen (AID 1081).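 Further: binding of the protein to compounds printed on small-molecule microarray slides.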 The following applies: higher = more signal.
Assay [8] is described as follows: FRG1 expression reporter modulators in myotubes – cell-based, C2C12 myotubes, firefly/Renilla luciferase, luminescence, FRG1 inhibition for FSHD, primary screen (AID 1084). The following applies: FRG1 promoter luciferase, higher = more signal, called active from +8 up or from −8 down.
Assay [9] in a line: small molecules captured by biotinylated probe aFST – biochemical, small-molecule microarray, fluorescence 635/667, stem cell growth factor project, primary screen (AID 1086).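 Further: score merges 667 nm fluorescence with signal-to-noise of each printed compound spot.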 The following applies: higher = more signal.
A short description of assay [10]: binders of probe aHhip on microarray, primary screen, stem cell growth factor project, biochemical, small-molecule microarray, fluorescence 635/667 (AID 1087).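 Further: score merges spot fluorescence at 667nm with spot signal to noise ratio.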 The note with it: higher = more signal.
Assay [11] relates to PRMT1 (protein arginine N-methyltransferase 1). In words: small molecules binding arginine methyltransferase PRMT1 – biochemical, small-molecule microarray, 635 nm fluorescence, primary screen (AID 1088).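 Further: binding of Prmt1 protein to compounds spotted on small-molecule microarray slides.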 The following applies: higher = more signal.
Assay [12] can be described thus: growth effects on S. cerevisiae YJM789 – YJM789 clinical isolate, OD600, 24 h, basal, primary screen (AID 1089).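 Further: growth of clinical yeast isolate S. cerevisiae YJM 789 seeded 1000 cells per well; test concentration not given here.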 The note with it: higher = more signal, called active from +8 up or from −8 down.
The nature of assay [13]: S. pombe growth modifiers, basal conditions – strain 972, OD600, 24 h, no modulator, primary screen (AID 1090).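 Further: basal condition with compound alone and no growth modifier present; test concentration not given here.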 The following applies: S. pombe 972 growth, higher = more signal, called active from +8 up or from −8 down.
Assay [14] in a line: budding yeast growth modifiers under rapamycin – strain BY4716, OD600, 96 h, primary screen (AID 1091). Further: test concentration not given here. The following applies: S. cerevisiae BY4716 + rapamycin, higher = more signal, called active from +8 up or from −8 down.
Assay [15] has as its target Torsin-1A-interacting protein 2 (Homo sapiens) (UniProt Q8NFQ8). In words: small molecules binding lysate-expressed LULL1 – cell lysate, human LULL1 lysate, 635/667 nm fluorescence, primary screen (AID 1092).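 Further: probe is lysate of COS7 cells overexpressing human LULL1; score merges per-feature 667 nm fluorescence with signal-to-noise.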 The following applies: small-molecule microarray, hLULL1 lysate binding, 635 nm fluorescence; higher = more signal.
Assay [16] can be described thus: optical density change of DRC41 E. coli – strain DRC41, OD650, 24 h, E. coli filamentation project, primary screen (AID 1093).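 Further: MC1000 strain lacking acrAB efflux and sulA so SOS filamentation is blocked; test concentration not given here.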 The note with it: E. coli DRC41 growth, higher = more signal, called active from +8 up or from −8 down.
The nature of assay [17]: probe aLefty2 binding to arrayed compounds – biochemical, biotinylated probe, 635/667 nm fluorescence, primary screen (AID 1094).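 Further: score merges spot fluorescence near 667 nm with spot signal-to-noise ratio.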 The note with it: small-molecule microarray, higher = more signal.
Assay [18] concerns Noggin (protein binding on small-molecule microarray). Kind of assay: small molecules binding Noggin protein – biochemical, 635/667 nm fluorescence, primary screen (AID 1095).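 Further: score merges 667 nm feature fluorescence with signal to noise over triplicate slides.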 The note with it: 635 nm fluorescence, higher = more signal.
In assay [19] the target is Neurogenic locus notch homolog protein 3 (Homo sapiens) (UniProt Q9UM47). Kind of assay: small molecules binding NOTCH3 protein – biochemical, 635/667 nm fluorescence, primary screen (AID 1096). The note with it: small-molecule microarray, 635 nm fluorescence, higher = more signal.
The nature of assay [20]: probe aEGFR binding to arrayed compounds – biochemical, biotinylated probe, 635/667 nm fluorescence, primary screen (AID 1097).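 Further: probe is a biotinylated anti-EGFR antibody binding compounds printed on slides; score combines fluorescence near 667 nm and signal to noise of each spot.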 The following applies: small-molecule microarray, higher = more signal.

Sequence of Pro-neuregulin-1, membrane-bound isoform (Homo sapiens) (Q02297 whole entry, looked up, the tested form may be a part, canonical isoform): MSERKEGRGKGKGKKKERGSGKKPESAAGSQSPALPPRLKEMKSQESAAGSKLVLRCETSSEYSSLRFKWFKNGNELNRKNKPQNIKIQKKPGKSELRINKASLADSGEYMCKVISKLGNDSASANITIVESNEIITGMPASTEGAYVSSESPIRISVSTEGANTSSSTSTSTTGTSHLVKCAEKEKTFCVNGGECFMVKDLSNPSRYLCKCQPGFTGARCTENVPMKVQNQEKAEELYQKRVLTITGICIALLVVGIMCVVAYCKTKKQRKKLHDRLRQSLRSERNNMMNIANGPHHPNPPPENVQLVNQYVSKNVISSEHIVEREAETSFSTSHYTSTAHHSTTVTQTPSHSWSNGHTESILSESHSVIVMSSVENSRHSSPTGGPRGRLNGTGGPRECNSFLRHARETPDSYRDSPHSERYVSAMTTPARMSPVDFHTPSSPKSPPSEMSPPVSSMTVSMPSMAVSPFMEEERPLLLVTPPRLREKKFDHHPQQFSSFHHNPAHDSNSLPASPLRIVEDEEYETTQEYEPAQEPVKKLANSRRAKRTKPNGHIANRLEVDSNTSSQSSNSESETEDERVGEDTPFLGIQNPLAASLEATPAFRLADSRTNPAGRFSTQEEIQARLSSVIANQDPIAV
Sequence of Neurogenic locus notch homolog protein 3 (Homo sapiens) (Q9UM47 whole entry, looked up): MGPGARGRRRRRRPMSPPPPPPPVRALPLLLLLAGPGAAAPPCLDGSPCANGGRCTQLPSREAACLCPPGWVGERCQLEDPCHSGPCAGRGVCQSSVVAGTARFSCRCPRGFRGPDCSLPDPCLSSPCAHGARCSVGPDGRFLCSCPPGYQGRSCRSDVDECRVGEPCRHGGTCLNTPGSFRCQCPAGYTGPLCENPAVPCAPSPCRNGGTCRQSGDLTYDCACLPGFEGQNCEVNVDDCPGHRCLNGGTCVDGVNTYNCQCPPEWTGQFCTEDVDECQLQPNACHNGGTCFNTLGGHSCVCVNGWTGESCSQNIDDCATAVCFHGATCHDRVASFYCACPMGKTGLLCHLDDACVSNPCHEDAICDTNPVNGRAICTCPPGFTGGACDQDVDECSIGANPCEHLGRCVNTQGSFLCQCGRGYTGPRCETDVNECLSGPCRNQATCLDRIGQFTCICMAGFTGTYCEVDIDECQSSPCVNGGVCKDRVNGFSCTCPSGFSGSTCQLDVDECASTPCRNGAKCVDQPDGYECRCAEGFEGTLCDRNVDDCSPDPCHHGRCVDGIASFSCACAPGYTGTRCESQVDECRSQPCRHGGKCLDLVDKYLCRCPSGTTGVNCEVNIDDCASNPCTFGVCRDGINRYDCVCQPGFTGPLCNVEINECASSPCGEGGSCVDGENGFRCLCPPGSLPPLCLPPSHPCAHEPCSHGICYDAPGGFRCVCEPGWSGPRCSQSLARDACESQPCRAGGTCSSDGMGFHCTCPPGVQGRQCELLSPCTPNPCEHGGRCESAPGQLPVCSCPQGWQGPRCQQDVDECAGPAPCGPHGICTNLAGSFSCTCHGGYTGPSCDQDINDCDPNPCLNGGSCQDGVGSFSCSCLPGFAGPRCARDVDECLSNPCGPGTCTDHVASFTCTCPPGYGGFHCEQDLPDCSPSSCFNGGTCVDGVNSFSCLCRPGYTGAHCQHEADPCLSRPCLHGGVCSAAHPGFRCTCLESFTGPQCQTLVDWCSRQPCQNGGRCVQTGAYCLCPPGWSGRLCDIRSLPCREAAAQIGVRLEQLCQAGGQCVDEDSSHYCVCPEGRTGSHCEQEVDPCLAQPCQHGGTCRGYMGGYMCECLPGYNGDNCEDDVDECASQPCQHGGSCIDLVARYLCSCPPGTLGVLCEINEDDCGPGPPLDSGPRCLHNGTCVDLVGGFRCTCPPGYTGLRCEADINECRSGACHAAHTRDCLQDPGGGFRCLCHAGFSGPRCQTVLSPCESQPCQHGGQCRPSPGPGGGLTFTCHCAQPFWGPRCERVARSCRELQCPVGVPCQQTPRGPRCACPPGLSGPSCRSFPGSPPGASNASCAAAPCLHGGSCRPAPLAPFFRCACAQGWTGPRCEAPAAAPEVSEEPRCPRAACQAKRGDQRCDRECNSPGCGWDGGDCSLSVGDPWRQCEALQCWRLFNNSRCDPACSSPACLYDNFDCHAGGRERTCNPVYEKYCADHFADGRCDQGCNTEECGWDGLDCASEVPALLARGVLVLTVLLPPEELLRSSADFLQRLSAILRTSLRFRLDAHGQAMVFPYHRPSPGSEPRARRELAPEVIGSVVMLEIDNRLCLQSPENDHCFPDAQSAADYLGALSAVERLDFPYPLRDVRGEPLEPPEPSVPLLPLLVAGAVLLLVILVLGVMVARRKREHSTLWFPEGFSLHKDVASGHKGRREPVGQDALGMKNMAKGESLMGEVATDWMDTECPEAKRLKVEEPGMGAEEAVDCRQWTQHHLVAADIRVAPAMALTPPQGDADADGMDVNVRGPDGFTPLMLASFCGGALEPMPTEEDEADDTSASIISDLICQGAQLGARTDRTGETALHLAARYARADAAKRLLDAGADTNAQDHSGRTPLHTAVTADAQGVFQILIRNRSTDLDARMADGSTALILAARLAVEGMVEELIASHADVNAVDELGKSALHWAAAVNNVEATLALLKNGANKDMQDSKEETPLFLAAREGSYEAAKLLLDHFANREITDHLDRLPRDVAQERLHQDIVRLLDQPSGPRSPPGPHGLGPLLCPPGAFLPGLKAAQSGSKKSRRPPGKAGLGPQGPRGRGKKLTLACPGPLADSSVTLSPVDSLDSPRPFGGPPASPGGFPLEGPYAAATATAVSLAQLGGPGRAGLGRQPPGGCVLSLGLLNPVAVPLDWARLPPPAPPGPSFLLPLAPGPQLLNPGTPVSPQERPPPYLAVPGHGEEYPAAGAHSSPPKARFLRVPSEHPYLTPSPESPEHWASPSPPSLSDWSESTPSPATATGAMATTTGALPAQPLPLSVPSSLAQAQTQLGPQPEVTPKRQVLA
Sequence of Torsin-1A-interacting protein 2 (Homo sapiens) (Q8NFQ8 whole entry, looked up): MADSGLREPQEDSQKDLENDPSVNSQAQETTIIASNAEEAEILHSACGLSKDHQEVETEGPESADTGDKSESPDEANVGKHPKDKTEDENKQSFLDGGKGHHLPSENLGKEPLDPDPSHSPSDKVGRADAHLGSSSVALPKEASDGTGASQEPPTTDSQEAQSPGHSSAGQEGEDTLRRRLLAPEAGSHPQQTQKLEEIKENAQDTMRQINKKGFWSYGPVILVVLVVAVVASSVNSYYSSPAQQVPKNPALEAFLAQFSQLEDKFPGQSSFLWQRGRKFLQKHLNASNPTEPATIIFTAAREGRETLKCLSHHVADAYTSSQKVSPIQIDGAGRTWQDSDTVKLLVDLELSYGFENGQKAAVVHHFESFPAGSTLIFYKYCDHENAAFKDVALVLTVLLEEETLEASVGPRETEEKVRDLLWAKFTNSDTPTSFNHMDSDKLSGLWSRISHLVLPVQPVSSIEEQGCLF

On to `COc1ccc(O[C@H]2C=C[C@@H](c3ccccc3)O[C@@H]2CON=CC[C@@H]2C=C[C@H](OC(C)=O)[C@@H](COC(C)=O)O2)cc1`, for which the composite z-score in [1] is -0.142; in assay [2] it was 0.0191; in [3], -0.0667; in [4] it was 0.138; in [5] it was -0.265; in assay [6] it was -0.364. Moreover, the composite z-score in assay [7] was -0.216; in [9], 0.388; in [10] it was -0.0994; in assay [11], 0.15; in assay [15] it was 0.22; in assay [17] it was -0.107. The composite z-score is 0.691 in [18], -0.22 in [19] and -0.0267 in assay [20]. Moreover, the z-score in [8] is 1.01 (inactive); in [12], 0.507 (inactive); in assay [13] it was 0.722 (inactive); in assay [14], 0.721 (inactive); in assay [16], 0.363 (inactive).
As to `C[C@@H]1CC[C@H]2C(=O)O[C@@H](Cc3ccccc3)CN2[C@H]1c1ccc(Br)cc1`, the composite z-score was -0.395 in assay [1]; 0.207 in [2]; -0.185 in assay [3]; -0.112 in assay [4]; 0.526 in assay [5]; 0.649 in [6]. Further, the composite z-score was 0.408 in assay [7]; 0.384 in [9]; -0.201 in [10]; 1.14 in assay [11]; 1.16 in [15]; -0.0258 in assay [17]. For the same compound, the composite z-score is 0.31 in assay [18], 0.22 in [19] and -0.0485 in assay [20]. Moreover, the z-score was -0.205 (inactive) in [8]; 0.004 (inactive) in [12]; -2.36 (inactive) in assay [13]; -0.882 (inactive) in assay [14]; -0.529 (inactive) in assay [16].
Turning to `CCOC(=O)[C@H](CC(C)C)NC(=O)CCC1CC(OC(=O)NCc2cccc3ccccc23)CC2(CCCC(COC(=O)NCCc3ccc(Cl)cc3)O2)O1` (stereo not given in full), the composite z-score is -0.318 in assay [1]; -0.19 in assay [2]; -0.0797 in assay [3]; 0.293 in assay [4]; 0.461 in assay [5]; 0.533 in assay [6]. In addition, the composite z-score was 0.744 in [7]; -0.001 in [9]; -0.0994 in assay [10]; 0.333 in assay [11]; 1.04 in assay [15]; -0.188 in assay [17]. The composite z-score in [18] was 0.434; in [19], 0.741; in assay [20], -0.0334. The z-score was 1.83 (inactive) in assay [8]; -1.16 (inactive) in assay [12]; -0.858 (inactive) in assay [13]; -0.164 (inactive) in assay [14]; -0.0339 (inactive) in assay [16].
As to `O=C1C[C@@H](O)[C@@H](O)[C@@H]2[C@@H]3C(=O)N(c4cccc(Oc5ccccc5)c4)C(=O)[C@@H]3CC[C@H]12`, the composite z-score is -0.499 in [1]; 0.247 in [2]; -0.0985 in assay [3]; 0.206 in [4]; 0.484 in assay [5]; 0.241 in [6]. The composite z-score was 0.413 in assay [7]; 0.167 in assay [9]; -0.153 in assay [10]; -0.129 in assay [11]; 0.685 in assay [15]; -0.156 in assay [17]. In addition, the composite z-score in assay [18] was 0.292; in assay [19] it was 1.02; in assay [20], -0.145. For the same compound, the z-score in assay [8] is -0.0447 (inactive); in assay [12], 0.157 (inactive); in [13] it was 0.462 (inactive); in [14] it was 0.469 (inactive); in [16], 0.378 (inactive).
As to `CC(C)[C@@H](OCc1ccccc1)[C@H](C)C=NOC[C@@H](O)COCc1ccco1`, the composite z-score in [1] was -0.457; in [2], 0.84; in assay [3], -0.251; in assay [4] it was -0.416; in assay [5], -1.08; in assay [6], -0.417. Moreover, the composite z-score is -0.569 in [7]; -1.53 in assay [9]; -0.302 in [10]; -0.0832 in assay [11]; -0.425 in assay [15]; -0.364 in assay [17]. The results for the composite z-score in assay [18], in [19] and in assay [20] were 0.0964, -0.0957 and -0.357, respectively. The z-score in [8] was 0.887 (inactive); in assay [12], -1.64 (inactive); in assay [13], -4.1 (inactive); in [14], -1.15 (inactive); in assay [16], 0.799 (inactive).
